{"source": "PubChem BioAssay AID1508600", "about": "(Functional Genomics Laboratory (NCATS/FGL), 2020)", "note": "The whole screen tested about 53,000 sequences, of which about 3,700 (7%) were called active.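 The calls were made as follows: active = gene knockdowns whose robust z-score for IL-1 alpha signal is at least 2 or at most -2, so actives lie on both sides; inactive = the rest.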 Shown is part of a subset that was picked to be rich in actives.", "data": [{"assay": "Components of the Cytosolic LPS Sensing Pathway: Gene Identification via Genome-wide siRNA Screen;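 also: robust z of the log signal after scaling to non-targeting control siRNA wells of the plate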", "settings": "RAW264.7 macrophages, IL-1a HTRF, actives lie on both sides, screened at 100 nM (by protocol), cells primed 5 h with Pam3CSK4 first", "in_short": "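Cells (RAW264.7, 1×10^4 per well) were transfected with siRNA at 100 nM and cultured 48h at 37 degrees C. Pam3CSK4 was added for 5 hours; LipidA transfection followed for 24 hour. IL-1a was then measured by HTRF.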", "values": [{"sequence": "CCACUGGUUCACCUAUAAUTT against Psma5", "z-score": "0.092 (inactive)"}, {"sequence": "GCGAUGAUGAAAGCUCAGUTT against Atad1", "z-score": "-2.36 (active)"}, {"sequence": "GGUUGUACUGAGUAGCUGGTT against Slc7a4", "z-score": "0.997 (inactive)"}, {"sequence": "GGCAGCUUCAGGAACCAAUTT against Krt5", "z-score": "-2 (active)"}, {"sequence": "GGGAUUUGUAUGAUGAUAATT against Sf3a3", "z-score": "-1.79 (inactive)"}, {"sequence": "GGUUACAGAGAGACAUCAUTT against Cdk5rap2", "z-score": "0.942 (inactive)"}, {"sequence": "GGUCCAGAAGCAGAUGCUUTT against Zdhhc15", "z-score": "-0.174 (inactive)"}, {"sequence": "GGAUUUAAAUCACCUGUAATT against Tdpoz1", "z-score": "-0.864 (inactive)"}, {"sequence": "GGAAAAGUCCAAGUUUGAATT against Hmgb2", "z-score": "-0.104 (inactive)"}, {"sequence": "GGGCUCACUCUGUCUCUACTT against Rpp25l", "z-score": "-0.378 (inactive)"}, {"sequence": "GGAGAAAUAAGUGCAGGUGTT against Rhox2a", "z-score": "-0.622 (inactive)"}, {"sequence": "GGAAAAAGCAAAUUGAGGATT against Uchl1", "z-score": "-1.48 (inactive)"}, {"sequence": "GGAAUGUUAACAAAGAGCATT against Sgcb", "z-score": "0.8 (inactive)"}, {"sequence": "GGUGCUAAUGACCUUUGAATT against Dbp", "z-score": "-1.5 (inactive)"}, {"sequence": "GCACAAGCGAUGGGUUAACTT against Fkbp1a", "z-score": "-0.708 (inactive)"}, {"sequence": "GGAGCUUGACAUUAAGGACTT against Erc2", "z-score": "0.809 (inactive)"}, {"sequence": "GGAGCUUCGGGAGAUGAUUTT against Fdxr", "z-score": "0.357 (inactive)"}, {"sequence": "GGAAAGUACCCUAGGAGUUTT against 4921509C19Rik", "z-score": "-1.6 (inactive)"}, {"sequence": "CGUAUGAGUGCAAUACUAATT against Pcmtd1", "z-score": "1.32 (inactive)"}, {"sequence": "CGAACUUCAAGACUGUGAUTT against Cep95", "z-score": "-0.248 (inactive)"}, {"sequence": "CCCUAUUGUCAAUAUUCUATT against Nr1h5", "z-score": "0.492 (inactive)"}, {"sequence": "GGAACUGAAAAACUCAACUTT against Evi2a", "z-score": "-3.13 (active)"}, {"sequence": "GCUUUUUAUCCGUGUCGAUTT against 4930474N05Rik", "z-score": "0.501 (inactive)"}, {"sequence": "GGAAACUCCGUCCCAAUUGTT against Trim68", "z-score": "1.39 (inactive)"}, {"sequence": "GCGAAUGUAGUGUAUUAUGTT against Prkd1", "z-score": "0.259 (inactive)"}, {"sequence": "GCACCAAGUCGUAUAAACATT against Sh3glb1", "z-score": "-0.391 (inactive)"}, {"sequence": "CCAUUCUUAGUUCACUAUATT against Rgcc", "z-score": "-2.55 (active)"}, {"sequence": "CCACGGUUAUGAUGACGACTT against Dyrk1b", "z-score": "1.89 (inactive)"}, {"sequence": "CCUAAAAGACUUUGGAGACTT against Arg2", "z-score": "-1.09 (inactive)"}]}]}
